# Rows were chosen to be rich in hits. Some 22% of all compounds tested hit in one or more screens of this group.
# CYP2C19 act = activators of human cytochrome P450 2C19; recombinant CYP2C19, luciferin-H EGE luminescence; stronger effect = higher value; 0 = fully inhibited enzyme, 1 = untreated enzyme; activation factor at 5 µM; 96,000 tested, under 10 active; AID 1025;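 active means activation factor of at least 2 at 5 µM in the primary screen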
# Target sequence (P33261 whole entry, looked up): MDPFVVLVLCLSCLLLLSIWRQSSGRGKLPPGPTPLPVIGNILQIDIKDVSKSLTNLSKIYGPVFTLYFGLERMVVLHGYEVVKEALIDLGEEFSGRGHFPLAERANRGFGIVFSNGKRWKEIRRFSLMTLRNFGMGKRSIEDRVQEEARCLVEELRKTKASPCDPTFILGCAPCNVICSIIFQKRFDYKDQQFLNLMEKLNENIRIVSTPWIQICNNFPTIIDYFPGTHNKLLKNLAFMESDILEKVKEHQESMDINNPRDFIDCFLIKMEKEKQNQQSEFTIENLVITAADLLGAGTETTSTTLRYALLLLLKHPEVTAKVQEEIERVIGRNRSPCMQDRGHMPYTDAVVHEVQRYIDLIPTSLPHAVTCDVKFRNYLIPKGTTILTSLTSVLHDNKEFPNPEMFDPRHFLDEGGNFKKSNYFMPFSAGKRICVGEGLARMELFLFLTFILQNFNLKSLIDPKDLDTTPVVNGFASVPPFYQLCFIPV
# Measles CPE = protection of cells from measles virus | 140,000 tested, 1.5% active | Measles virus-infected cells, CPE protection, absorbance | protection (pct of control), % at 4 µM; in the data active means protection mostly above about 24%, no sharp cut-off; inactive means mostly below about 26%
# CYP2C9 inh = human CYP2C9 inhibition; P11712; CYP2C9 Supersomes, luciferin-H conversion, luminescence; inhibition, % at 5 µM; 96,000 tested, 20% active; AID 777;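 active means blocking of liver enzyme CYP2C9 beyond about 50% at 5 µM, limit read from the data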
# CYP2C9 act = activators of human CYP2C9; P11712; recombinant CYP2C9, luciferin-H conversion, luminescence; stronger effect = higher value; factor 1 = untreated enzyme, 0 = blocked; activation factor at 5 µM; 96,000 tested, 1.4% active; AID 1024;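 active means activation factor of 2 or more for CYP2C9 at a 5 µM dose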
# CYP2C19 inh = inhibitors of human CYP2C19; P33261; CYP2C19 Supersomes, luciferin-H EGE luminescence, 30 min; inhibition, % at 5 µM; 96,000 tested, 21% active;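 active means CYP2C19 inhibition above a set limit at 5 µM in the primary screen, cut at about 50% in these data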
# Hits are given with their value; n = inactive; x = no result shown.
SMILES,CYP2C19 act,Measles CPE,CYP2C9 inh,CYP2C9 act,CYP2C19 inh
CCOc1nc(S(=O)(=O)c2ccc(C)cc2)c(Cl)s1,n,n,n,n,83.2
CCCCNS(=O)(=O)c1ccc(S(=O)(=O)NCc2ccncc2)cc1,x,n,x,x,x
CN(Cc1ccc(-n2cccn2)cc1)C(=O)c1cnn2c1NC(c1ccco1)CC2C(F)(F)F (configuration not stated),n,n,78,n,n
O=C(Oc1ccccc1-c1nnco1)c1ccc(Cl)cc1,n,n,n,n,n
Cc1ccc(S(=O)(=O)NCCc2ccncc2)cc1,n,n,51,n,97
C=CCNS(=O)(=O)c1cccc(C(C)=O)c1,x,n,x,x,x
Cn1c2ccccc2c2c(C(=O)N3CCN(C(=O)c4ccco4)CC3)cn(C3CCCCC3)c(=O)c21,n,n,74,n,n
CCSc1ccccc1C(=O)NCc1ccc(S(N)(=O)=O)cc1,n,n,n,n,n
COc1ccc2c(c1)c(=O)oc1cc(OCC(=O)NC3CC3)ccc12,n,n,n,n,59.5
COc1ccc(-n2nnnc2SCC(=O)c2ccc3c(c2)OCCO3)cc1,x,n,x,x,x
CC(C)Oc1ccc(C(=O)N(CN2CCCC2=O)c2ccc(F)cc2)cc1,n,n,n,n,n
COc1cccc(C(=O)Nc2nc(-c3ccc4c(c3)OCO4)cs2)c1,n,n,n,n,n
Cc1ccc(C(=O)OCC(=O)Nc2ccc3c(c2)OCO3)cc1S(=O)(=O)N1CCOCC1,n,n,51,n,n
Cc1ccc(S(=O)(=O)NCCCn2ccnc2)cc1,x,n,x,x,x
CC(=O)C1=C(C)NC(=O)NC1c1cccs1 (configuration not stated),n,n,n,n,n
CCCCCn1c(SCC(=O)OCC)nc2cc(C(=O)N3CCC(C(N)=O)CC3)ccc2c1=O,n,n,n,n,n
O=C(COC(=O)c1ccc(S(=O)(=O)Nc2ccccc2)cc1)NCc1ccco1,n,n,75.1,n,n
CCOC(=O)c1c(C=O)c(C)n(Cc2ccccc2Cl)c1C,n,n,93.5,n,98.5
COCc1cc(/C=N\NC(=O)c2ccc(Cl)cc2)ccc1OC,x,n,x,x,x
Cc1cnn(C(=S)NCC2CCCO2)c1 (configuration not stated),n,n,n,n,56
O=S(=O)(c1ccc2nc(COc3ccc(Cl)cc3Cl)[nH]c2c1)N1CCOCC1,n,52.6,57.8,n,50.7
COc1ccc(CCNC(=O)CSc2nnc(CNc3ccc(Cl)cc3)o2)cc1OC,x,n,x,x,x
COc1ccc(OC)c(N=c2ssnc2Cl)c1,n,n,94.3,n,63.7
COc1cccc(-c2nnc(SCC(=O)OC(C)C)n2N)c1,n,n,n,n,n
O=C1CN(C(=O)COC(=O)CCSc2ccccc2Cl)c2ccccc2N1,n,26.8,n,n,n
SMILES,CYP2C19 act,Measles CPE,CYP2C9 inh,CYP2C9 act,CYP2C19 inh
CCn1c(C(=O)N2CCCC(C(=O)NCCc3ccc(C)cc3)C2)cc2sccc21 (configuration not stated),n,n,50.0,n,n
CCCCOC(=O)c1ccc(NC(=O)c2nn(C)cc2Br)cc1,x,n,x,x,x
COc1ccc(OC)c(C(=O)CSc2nc3ccccc3n2CC(=O)NC(C)(C)C)c1,n,n,87,n,n
O=C(CSc1ccccc1)Nc1cccc(NC(=O)c2ccco2)c1,n,n,n,n,n
O=C1CCC(C(=O)NCCCn2ccnc2)N1 (configuration not stated),n,n,n,n,n
CCCCN1C(=O)C(O)(CC(=O)c2ccco2)c2cc(Br)ccc21 (configuration not stated),n,n,n,n,67
Cc1nnc(SCCn2c(N3CC(C)CC(C)C3)nc3c2c(=O)[nH]c(=O)n3C)s1 (configuration not stated),n,n,61,n,n
CCC(=O)Nc1nnc(-c2ccc(OC)cc2)o1,n,n,n,n,n
Cc1ccccc1NS(=O)(=O)c1cc(C(=O)NCc2ccco2)ccc1C,n,n,68.7,n,n
CCN1CCN(c2nc3c(C)cccn3c(=O)c2/C=C(\C#N)S(=O)(=O)c2ccccc2)CC1,n,n,90.2,n,n
CCOc1ccc(NC(=O)Cn2nnc(C(=O)NCCc3ccc(OC)c(OC)c3)c2N)cc1,n,n,78.8,n,n
CCC(=O)c1ccc(OCC(O)CN2CCOCC2)cc1 (configuration not stated),n,n,n,n,n
Cc1c(NC(=O)CSc2nnc3c4ccccc4n(CCc4ccccc4)c3n2)c(=O)n(-c2ccccc2)n1C,n,37,n,n,n
CC1CCC/C(=C\Nc2ccc(O)cc2)C1=O (configuration not stated),n,n,n,n,n
